In PubChem BioAssay (NCI):
Compounds without any hit were thinned out: in the full panel of roughly 83,000, 20% have a hit.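 Method: cells in 96-well plates; compound added at one concentration; 48 h incubation; percent growth measured; values under 10 scored active.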 Values without a mark were called inactive. Calls of active or inactive are those of the source.

What was measured:
Test in all cases: NCI-60 one-dose screen, 48 h (100 = growth as untreated, 0 = no growth, -100 = all killed)
Conditions in all cases: 10 µM unless noted
SR leukemia = tested on: SR leukemia
RPMI-8226 leukemia = tested on: RPMI-8226 leukemia
OVCAR-8 ovarian = tested on: OVCAR-8 ovarian
OVCAR-5 ovarian = tested on: OVCAR-5 ovarian
OVCAR-4 ovarian = tested on: OVCAR-4 ovarian
SK-OV-3 ovarian = tested on: SK-OV-3 ovarian
IGROV1 ovarian = tested on: IGROV1 ovarian
OVCAR-3 ovarian = tested on: OVCAR-3 ovarian
HS 578T breast = tested on: HS 578T breast
NCI/ADR-RES ovarian = tested on: NCI/ADR-RES ovarian

`Cc1ccc(N(CC(=O)Nc2ccc(S(=O)(=O)NC3CCN(C)CC3)cc2)S(=O)(=O)c2ccc(Cl)cc2)cc1` was tested, and the growth (SR leukemia) was 5.99% (active), the growth (RPMI-8226 leukemia) was 65.6% and the growth (OVCAR-8 ovarian) was 96.2%. The growth (OVCAR-5 ovarian) was 91.6%, the growth (OVCAR-4 ovarian) was 87.8% and the growth (SK-OV-3 ovarian) was 105%. For the same molecule, the growth (IGROV1 ovarian) was 85.7%, the growth (OVCAR-3 ovarian) was 72.5% and the growth (HS 578T breast) was 69.5%. It also gave a growth (NCI/ADR-RES ovarian) of 98.6%.

`COc1ccccc1CNc1nc(N)nc2[nH]c3ccc(O)cc3c12` was tested, and the growth (SR leukemia) was 4.16% (active), the growth (RPMI-8226 leukemia) was 48.8% and the growth (OVCAR-8 ovarian) was 53.7%. For the same molecule, the growth (OVCAR-5 ovarian) was 76.4%, the growth (OVCAR-4 ovarian) was 80.2% and the growth (SK-OV-3 ovarian) was 73.4%. The growth (IGROV1 ovarian) was 50.9%, the growth (OVCAR-3 ovarian) was 44.6% and the growth (HS 578T breast) was 59.2%. For the same molecule, the growth (NCI/ADR-RES ovarian) was 82.6%.

In the case of `N=c1ccc2nc3c(cc(N)c4ccccc43)oc-2c1`, the growth (SR leukemia) is reported as -41% (active), the growth (RPMI-8226 leukemia) is reported as -49.3% (active) and the growth (OVCAR-8 ovarian) is reported as -54.1% (active). For the same molecule, the growth (OVCAR-5 ovarian) was -100% (active), the growth (OVCAR-4 ovarian) was -100% (active) and the growth (SK-OV-3 ovarian) was -96.3% (active). The growth (IGROV1 ovarian) was -29.4% (active), the growth (OVCAR-3 ovarian) was -90.1% (active) and the growth (HS 578T breast) was -23.3% (active). For the same molecule, the growth (NCI/ADR-RES ovarian) was -57.7% (active).

In the case of `CN1CCN(CCOc2ccc(-c3cnc4c(-c5ccccc5F)cnn4c3)cc2)CC1`, the growth (SR leukemia) is reported as -12.6% (active), the growth (RPMI-8226 leukemia) is reported as -9.99% (active) and the growth (OVCAR-8 ovarian) is reported as 40.7%. For the same molecule, the growth (OVCAR-5 ovarian) was 80.4%, the growth (OVCAR-4 ovarian) was 63.6% and the growth (SK-OV-3 ovarian) was 94.2%. For the same molecule, the growth (IGROV1 ovarian) was 57.3%, the growth (OVCAR-3 ovarian) was 20.3% and the growth (HS 578T breast) was 76.9%. For the same molecule, the growth (NCI/ADR-RES ovarian) was 48.8%.

`C=C(C)[C@@H]1CC[C@]2(C(=O)NNC(=O)c3cccnc3)CC[C@]3(C)[C@H](CC[C@@H]4[C@@]5(C)CCCNC(C)(C)[C@@H]5CC[C@]43C)[C@@H]12` showed a growth (SR leukemia) of 18.9%, a growth (RPMI-8226 leukemia) of 46.6% and a growth (OVCAR-8 ovarian) of 76.7%. It also gave a growth (OVCAR-5 ovarian) of 96.9%, a growth (OVCAR-4 ovarian) of 75.3% and a growth (SK-OV-3 ovarian) of 107%. The growth (IGROV1 ovarian) was 91%, the growth (OVCAR-3 ovarian) was 81.2% and the growth (HS 578T breast) was 67.3%. The growth (NCI/ADR-RES ovarian) was 90.5%.

`COC(=O)[C@]12CC[C@@H](C(/C=C/c3cccnc3)=N/O)[C@@H]1[C@H]1CC[C@@H]3[C@@]4(C)CC(=C/c5cccnc5)/C(=N/O)C(C)(C)[C@@H]4CC[C@@]3(C)[C@]1(C)CC2` was tested, and the growth (SR leukemia) was 11.4%, the growth (RPMI-8226 leukemia) was 1.81% (active) and the growth (OVCAR-8 ovarian) was 39%. It also gave a growth (OVCAR-5 ovarian) of 60.6%, a growth (OVCAR-4 ovarian) of 40.8% and a growth (SK-OV-3 ovarian) of 64.7%. It also gave a growth (IGROV1 ovarian) of 16.9%, a growth (OVCAR-3 ovarian) of 37.4% and a growth (HS 578T breast) of 78.6%. It also gave a growth (NCI/ADR-RES ovarian) of 33.6%.

In the case of `Cc1cc(N2CCCCC2)nc(N(CCNc2ccnc3cc(Cl)ccc23)Cc2ccco2)n1`, the growth (SR leukemia) is reported as -15.8% (active), the growth (RPMI-8226 leukemia) is reported as -36.5% (active) and the growth (OVCAR-8 ovarian) is reported as 22.3%. It also gave a growth (OVCAR-5 ovarian) of 50.2%, a growth (OVCAR-4 ovarian) of 43.2% and a growth (SK-OV-3 ovarian) of 77.9%. The growth (IGROV1 ovarian) was 18.1%, the growth (OVCAR-3 ovarian) was -40% (active) and the growth (HS 578T breast) was 51.4%. For the same molecule, the growth (NCI/ADR-RES ovarian) was 10.5%.

With `COC(=O)[C@]12CC[C@@H](C)[C@H](C)[C@@H]1C1=CC[C@@H]3[C@@]4(C)C[C@@H](OC(C)=O)[C@H](OC(C)=O)[C@@](C)(COC(C)=O)[C@@H]4[C@H](O)C[C@@]3(C)[C@]1(C)CC2` the growth (SR leukemia) was 2.75% (active), the growth (RPMI-8226 leukemia) was 5.96% (active) and the growth (OVCAR-8 ovarian) was 16.9%. For the same molecule, the growth (OVCAR-5 ovarian) was 34.6%, the growth (OVCAR-4 ovarian) was 19.3% and the growth (SK-OV-3 ovarian) was 2.45% (active). The growth (IGROV1 ovarian) was 36.7%, the growth (OVCAR-3 ovarian) was 15% and the growth (HS 578T breast) was 35.9%. For the same molecule, the growth (NCI/ADR-RES ovarian) was 10.5%.

Molecule `COc1cc(/C=C/c2cc(/C=C/c3ccc(O)c(OC)c3)n(-c3ccc(Cl)cc3)c(=O)n2)ccc1O` has a growth (SR leukemia) of 36.4%, a growth (RPMI-8226 leukemia) of 64.5% and a growth (OVCAR-8 ovarian) of 107%. For the same molecule, the growth (OVCAR-5 ovarian) was 103%, the growth (OVCAR-4 ovarian) was 78.3% and the growth (SK-OV-3 ovarian) was 89.7%. The growth (IGROV1 ovarian) was 8.57% (active), the growth (OVCAR-3 ovarian) was 83.8% and the growth (HS 578T breast) was 87.4%. The growth (NCI/ADR-RES ovarian) was 96.5%.

With `CC(=O)Cc1nsc(NC(=O)c2ccoc2COc2ccccc2)n1` the growth (SR leukemia) was 104%, the growth (RPMI-8226 leukemia) was 88.6% and the growth (OVCAR-8 ovarian) was 103%. It also gave a growth (OVCAR-5 ovarian) of 94.1%, a growth (OVCAR-4 ovarian) of 103% and a growth (SK-OV-3 ovarian) of 111%. The growth (IGROV1 ovarian) was 95.9%, the growth (OVCAR-3 ovarian) was 111% and the growth (HS 578T breast) was 107%. It also gave a growth (NCI/ADR-RES ovarian) of 99.1%.

For `O=S(=O)(NCCNc1cc(-c2cn(-c3ccccc3)nc2-c2cccc(O)c2)ccn1)c1ccc(F)cc1`, the growth (SR leukemia) was -5.97% (active), the growth (RPMI-8226 leukemia) was 9.5% (active) and the growth (OVCAR-8 ovarian) was 23.7%. The growth (OVCAR-5 ovarian) was 62.9%, the growth (OVCAR-4 ovarian) was 41.3% and the growth (SK-OV-3 ovarian) was 46.4%. For the same molecule, the growth (IGROV1 ovarian) was 46.2%, the growth (OVCAR-3 ovarian) was 35.8% and the growth (HS 578T breast) was 15.7%. It also gave a growth (NCI/ADR-RES ovarian) of 17.9%.

With `NCCn1cc(-c2nc(-c3c[nH]c4ncccc34)cs2)c2cc(F)ccc21` the growth (SR leukemia) was -5.68% (active), the growth (RPMI-8226 leukemia) was 59.2% and the growth (OVCAR-8 ovarian) was 76.1%. For the same molecule, the growth (OVCAR-5 ovarian) was 92.6%, the growth (OVCAR-4 ovarian) was 59.8% and the growth (SK-OV-3 ovarian) was 78.9%. The growth (IGROV1 ovarian) was 47.1%, the growth (OVCAR-3 ovarian) was 85.6% and the growth (HS 578T breast) was 81.9%. The growth (NCI/ADR-RES ovarian) was 86.4%.

With `CCN1CCN(C(=O)[C@]23CCC(C)(C)C[C@H]2C2=CC[C@@H]4[C@@]5(C)CC/C(=N/O)C(C)(C)[C@@H]5CC[C@@]4(C)[C@]2(C)CC3)CC1` the growth (SR leukemia) was 0.702% (active), the growth (RPMI-8226 leukemia) was 16.6% and the growth (OVCAR-8 ovarian) was 56.9%. For the same molecule, the growth (OVCAR-5 ovarian) was 78.1%, the growth (OVCAR-4 ovarian) was -20.5% (active) and the growth (SK-OV-3 ovarian) was 105%. The growth (IGROV1 ovarian) was 68%, the growth (OVCAR-3 ovarian) was 53.5% and the growth (HS 578T breast) was 84.2%. The growth (NCI/ADR-RES ovarian) was 60.1%.

In the case of `O=S(=O)(NCCNc1cc(-c2cn(-c3ccccc3)nc2-c2cccc(O)c2)ccn1)c1ccc(Cl)cc1`, the growth (SR leukemia) is reported as 2.36% (active), the growth (RPMI-8226 leukemia) is reported as 12.8% and the growth (OVCAR-8 ovarian) is reported as 31%. The growth (OVCAR-5 ovarian) was 63.4%, the growth (OVCAR-4 ovarian) was 38.2% and the growth (SK-OV-3 ovarian) was 53.5%. It also gave a growth (IGROV1 ovarian) of 44.4%, a growth (OVCAR-3 ovarian) of 43.2% and a growth (HS 578T breast) of 21.2%. It also gave a growth (NCI/ADR-RES ovarian) of 29.1%.

`COc1cc2nc(Cl)nc(Nc3cccc(C(=O)/C=C/c4ccccc4)c3)c2cc1OC` was tested, and the growth (SR leukemia) was 8.85% (active), the growth (RPMI-8226 leukemia) was -2.13% (active) and the growth (OVCAR-8 ovarian) was 49.6%. The growth (OVCAR-5 ovarian) was 68.9%, the growth (OVCAR-4 ovarian) was 70.6% and the growth (SK-OV-3 ovarian) was 81.1%. The growth (IGROV1 ovarian) was 37.3%, the growth (OVCAR-3 ovarian) was 38.2% and the growth (HS 578T breast) was 98.5%. For the same molecule, the growth (NCI/ADR-RES ovarian) was 49.9%.

`COc1ccc(-c2cc(-c3c(C)oc4cc5occc5c(OC)c4c3=O)nc(N)c2C#N)cc1OC` was tested, and the growth (SR leukemia) was 5.99% (active), the growth (RPMI-8226 leukemia) was 55.2% and the growth (OVCAR-8 ovarian) was 61.2%. It also gave a growth (OVCAR-5 ovarian) of 92.9%, a growth (OVCAR-4 ovarian) of 74.6% and a growth (SK-OV-3 ovarian) of 75.7%. For the same molecule, the growth (IGROV1 ovarian) was 51.8%, the growth (OVCAR-3 ovarian) was 77.4% and the growth (HS 578T breast) was 53.5%. For the same molecule, the growth (NCI/ADR-RES ovarian) was 61.9%.

With `CC1(C)C(=O)/C(=C\c2ccccn2)C[C@]2(C)[C@H]3CC[C@@H]4[C@@H](C(=O)/C=C/c5ccccn5)CC[C@@]4(C)[C@]3(C)CC[C@@H]12` the growth (SR leukemia) was 3.7% (active), the growth (RPMI-8226 leukemia) was -5.71% (active) and the growth (OVCAR-8 ovarian) was 15.5%. The growth (OVCAR-5 ovarian) was -21.7% (active), the growth (OVCAR-4 ovarian) was -1.54% (active) and the growth (SK-OV-3 ovarian) was 35.1%. The growth (IGROV1 ovarian) was -52% (active), the growth (OVCAR-3 ovarian) was -69% (active) and the growth (HS 578T breast) was 15.1%. For the same molecule, the growth (NCI/ADR-RES ovarian) was 0.68% (active).
